# In PubChem BioAssay (NCI):
# Compounds without any hit were thinned out: in the full panel of roughly 83,000, 20% have a hit.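 A percent growth of 40 corresponds to 60% growth inhibition; 0 means no net growth; -100 means all cells died. Active threshold: below 10.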 Values without a mark were called inactive. Calls of active or inactive are those of the source.
# Legend:
# Experiment in all cases: NCI-60 one-dose screen, 48 h (100 = growth as untreated, 0 = no growth, -100 = all killed)
# Conditions in all cases: 10 µM unless noted
# NCI-H23 lung = system: NCI-H23 lung
# NCI-H226 lung = system: NCI-H226 lung
# NCI-H322M lung = system: NCI-H322M lung
# HOP-62 NSCLC = system: HOP-62 NSCLC
# NCI-H460 lung = system: NCI-H460 lung
# HOP-92 NSCLC = system: HOP-92 NSCLC
# NCI-H522 lung = system: NCI-H522 lung
# A549/ATCC NSCLC = system: A549/ATCC NSCLC
# COLO 205 colon = system: COLO 205 colon
# DU-145 prostate = system: DU-145 prostate
# K-562 leukemia = system: K-562 leukemia
# MALME-3M melanoma = system: MALME-3M melanoma
# MDA-MB-231 breast = system: MDA-MB-231 breast
# RXF 393 renal = system: RXF 393 renal
# SF-268 CNS = system: SF-268 CNS
# SF-295 CNS = system: SF-295 CNS
# SF-539 CNS = system: SF-539 CNS
# UACC-257 melanoma = system: UACC-257 melanoma
# M14 melanoma = system: M14 melanoma
# 786-0 renal = system: 786-0 renal
SMILES,growth (NCI-H23 lung),growth (NCI-H226 lung),growth (NCI-H322M lung),growth (HOP-62 NSCLC),growth (NCI-H460 lung),growth (HOP-92 NSCLC),growth (NCI-H522 lung),growth (A549/ATCC NSCLC),growth (COLO 205 colon),growth (DU-145 prostate),growth (K-562 leukemia),growth (MALME-3M melanoma),growth (MDA-MB-231 breast),growth (RXF 393 renal),growth (SF-268 CNS),growth (SF-295 CNS),growth (SF-539 CNS),growth (UACC-257 melanoma),growth (M14 melanoma),growth (786-0 renal)
CCOC(=O)c1c(/N=C2\SC(=O)/C(=C\C(=O)OC)N2NC)sc2c1CCN(C(=O)OCC)C2,96.4%,99%,97.8%,99.2%,101%,90.6%,94.7%,98.8%,109%,101%,99.9%,101%,100%,106%,96.2%,98.7%,96.9%,101%,91.7%,
Cc1cccc(/C=N/Nc2cc(C)c3cccc(C)c3n2)n1,94.3%,86.9%,100%,110%,92.9%,75.5%,87%,87.8%,96.2%,101%,69.8%,,90.4%,98.2%,101%,,88%,80%,98.4%,107%
Cc1ccc(NS(=O)(=O)c2cc(C)ccc2C)cc1,59.2%,79.1%,88.7%,49.3%,14.4%,39.6%,11.5%,33.5%,32.8%,57.9%,,54.1%,57.4%,47.6%,53.7%,30.7%,45.4%,73%,8.87% (active),61%
C=C1C(=O)O[C@H]2[C@H]1CC/C(COC(=O)NCc1ccccc1OC)=C\CC[C@@]1(C)O[C@@H]21,73.6%,55.6%,93.2%,77.1%,59.2%,32.6%,-73.6% (active),71.6%,-35.2% (active),20.1%,,68.8%,46.2%,10%,53.1%,,28.7%,,33%,7.8% (active)
CN(C)CC(C(=O)c1ccccc1)c1ccccc1 (centres undefined),58.2%,47.4%,106%,43.7%,79.5%,-0.711% (active),-77.5% (active),71.4%,-48% (active),14.7%,,57.7%,80%,54.8%,5.71% (active),93.1%,33.7%,32.7%,-1.12% (active),74%
Nc1cc2c(cc1C(=O)c1cccc(F)c1)OCCO2,95.4%,91.4%,98.5%,95%,104%,72.9%,87.3%,91.6%,111%,109%,,109%,102%,104%,98.4%,94.5%,103%,93.4%,107%,94%
Clc1ccc(-c2nc3ccccc3s2)cc1Cl,94.2%,87.2%,110%,104%,96.4%,84.1%,82.7%,97.7%,111%,112%,,114%,68%,109%,99.2%,108%,104%,114%,104%,103%
O=C1CS/C(=N\Nc2cc(=O)[nH]c3ccccc23)N1c1ccccc1,96.4%,95.6%,99.3%,86.6%,100%,65.1%,76.2%,97.2%,105%,111%,86.8%,96.9%,78.3%,95.6%,86.1%,96.8%,93%,99.9%,104%,
